This passage reports max response, outcome and Potency results from PubChem BioAssay (NCATS).

Values joined by “and” are separate entries in the source; they are usually repeats but may differ in a detail not shown here. Identical values can stand only once. Inconclusive results are not listed. Unmarked numbers belong to inactive results. Active and inactive are the calls of the source. The call rests on the fitted dose curve; in most records, active means well fitted inhibition curve with a large enough effect; inconclusive means small, poorly fitted or top-dose-only effect; inactive means flat fitted curve, though single readings scatter.

Experiment [1] relates to HaCat. Description: Cytotoxic Profiling of Annotated Libraries Using Quantitative High-Throughput Screening (AID 1296008). Further: potency means the concentration at half of the fitted maximal effect. On max response: on the % scale 0 is the no-effect control and ±100 the full control effect. Particulars: Five cell lines viability, CellTiter-Glo ATP luminescence, 48-72 h; max response: active compounds read low. The method in brief: (§1)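 Compounds were pin-transferred onto cells and incubated 48 or 72 hr at 37 degree Celsius, 95% humidity. CellTiter-Glo was added, plates sat 10 min at room temperature, then ATP-coupled luminescence was imaged as the viability read-out.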

A further experiment concerns NIH3T3. The description is as above. Particulars: Five cell lines viability, CellTiter-Glo ATP luminescence, 48-72 h; max response: active compounds read low. The method in brief: as §1
Experiment [2] concerns HACAT. The experiment in a line: qHTS assay to identify novel small-molecules to repurpose for Merkel cell carcinoma treatment (AID 1296009). Conditions: MCC and control cell lines, CellTiter-Glo viability, 72 h; at 44.8 µM (top of the series) unless noted. The method in brief: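 Viability readout: ATP luminescence (CellTiter-Glo) after 72 hr drug exposure at 37 degree celsius. Dose-response format was 8 points for NPC and 11 points for MIPE; data normalized to in-plate controls.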

The next experiment relates to KB-3-1. Description: Cytotoxic Profiling of Annotated Libraries Using Quantitative High-Throughput Screening (AID 1296008). Further: potency means the concentration at half of the fitted maximal effect. On max response: on the % scale 0 is the no-effect control and ±100 the full control effect. Particulars: Five cell lines viability, CellTiter-Glo ATP luminescence, 48-72 h; max response: active compounds read low. In a few lines: as §1
The next experiment has as its system HB3. The experiment in a line: qHTS profiling for inhibitors of Plasmodium falciparum proliferation (AID 504749). Further: potency means the concentration at half of the fitted maximal effect. Conditions: P. falciparum in erythrocytes, SYBR Green DNA, 72 h; series mostly up to 28.7 µM. The method in brief:
(§2)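 Quantitative HTS: compounds pinned into medium, infected erythrocytes added (0.3% parasitemia, 2.5% hematocrit), 72 h culture at 37 C under 5% CO2. Saponin/Triton lysis with SYBR Green I, overnight RT, then fluorescence read.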

The next experiment deals with ICS. The description is as above. Particulars: P. falciparum in erythrocytes, SYBR Green DNA, 72 h; series mostly up to 28.7 µM. In a few lines:
as §2

A further experiment deals with JCK. Described as above. Conditions: P. falciparum in erythrocytes, SYBR Green DNA, 72 h; series mostly up to 28.7 µM. In a few lines:
as §2

A further experiment has as its system N140. The description is as above. Conditions: P. falciparum in erythrocytes, SYBR Green DNA, 72 h; series mostly up to 28.7 µM. In a few lines:
as §2

A further experiment has as its system P93_24. The experiment is described as above. Conditions: P. falciparum in erythrocytes, SYBR Green DNA, 72 h; series mostly up to 28.7 µM. In a few lines: as §2
In a further experiment the test system is P94_40. The experiment is described as above. Conditions: P. falciparum in erythrocytes, SYBR Green DNA, 72 h; series mostly up to 28.7 µM. The method in brief: as §2
The next experiment has as its system PAD. Described as above. Conditions: P. falciparum in erythrocytes, SYBR Green DNA, 72 h; series mostly up to 28.7 µM. In a few lines:
as §2

A further experiment concerns PC15. The experiment is described as above. Conditions: P. falciparum in erythrocytes, SYBR Green DNA, 72 h; series mostly up to 28.7 µM. The method in brief:
as §2

A further experiment relates to PC26. Described as above. Particulars: P. falciparum in erythrocytes, SYBR Green DNA, 72 h; series mostly up to 28.7 µM. In a few lines:
as §2

For the next experiment, the system named is PC49. The description is as above. Particulars: P. falciparum in erythrocytes, SYBR Green DNA, 72 h; series mostly up to 28.7 µM. In a few lines: as §2
For a further experiment, the system named is SC27B. Described as above. Conditions: P. falciparum in erythrocytes, SYBR Green DNA, 72 h; series mostly up to 28.7 µM. The method in brief: as §2
For the next experiment, the system named is TAB109. Described as above. Particulars: P. falciparum in erythrocytes, SYBR Green DNA, 72 h; series mostly up to 28.7 µM. The method in brief: as §2
The subject of another experiment is TAB113. The description is as above. Conditions: P. falciparum in erythrocytes, SYBR Green DNA, 72 h; series mostly up to 28.7 µM. In a few lines: as §2
A further experiment relates to TAB165. The experiment is described as above. Particulars: P. falciparum in erythrocytes, SYBR Green DNA, 72 h; series mostly up to 28.7 µM. The method in brief:
as §2

Another experiment concerns HEK293. The experiment in a line: Cytotoxic Profiling of Annotated Libraries Using Quantitative High-Throughput Screening (AID 1296008). Further: potency means the concentration at half of the fitted maximal effect. On max response: on the % scale 0 is the no-effect control and ±100 the full control effect. Conditions: Five cell lines viability, CellTiter-Glo ATP luminescence, 48-72 h; max response: active compounds read low. The method in brief:
as §1
Further: nearly all actives have a fitted effect of over 60% in size.

`C[C@H](N)C(=O)N[C@@H](C)C(=O)NC1[C@H]2CN(c3nc4c(cc3F)c(=O)c(C(=O)O)cn4-c3ccc(F)cc3F)C[C@@H]12` (some centres undefined): the max response with HaCat [1] is 0.555%.

Regarding `COc1c(C)c2c(c(O)c1C/C=C(\C)CCC(=O)OCCN1CCOCC1)C(=O)OC2`, in the experiment on HaCat [1], the max response is -40.9%.

On to `CCC(C(=O)OCCN1CCOC(c2ccccc2)C1C)c1ccccc1` (centres undefined), for which the molecule was called inactive with HaCat [1] and with HACAT [2]. The max response with NIH3T3 was -22.2%.

Regarding `CCOC(=O)N1CCC(n2c(=O)[nH]c3cc(Cl)ccc32)CC1`, the max response is -12.1% in the experiment with HaCat [1] and 3.06% in the experiment on NIH3T3.

As to `COC(=O)C1=C(C)NC(COC(N)=O)=C(C(=O)OC(C)C)C1c1cccc(Cl)c1Cl` (centres undefined), the max response with KB-3-1 is 2.72%. In addition, the Potency with NIH3T3 was 15 µM (active).

As for `CN1CCCN=C1/C=C/c1cccs1`, the molecule was called inactive in the experiment with HACAT [2].

As to `O=C(CCC1CCN(Cc2ccccc2)CC1)c1ccc2c(c1)NCCCC2`, the figures for the max response in the experiment with HaCat [1] and in the experiment with KB-3-1 were 2.9% and -12.9%, respectively.

For `Clc1ccc2c(c1)N=C(N1CCNCC1)c1ccccc1N2`, the max response in the experiment with HaCat [1] was 2.45%.

Consider `O=S(=O)(O)c1ccc2nc(-c3ccccc3)[nH]c2c1`, for which the Potency result with HB3, in the experiment with ICS, in the experiment on JCK, with N140, in the experiment on P93_24 and with P94_40 was “inactive” in each case. In addition, the Potency result in the experiment on PAD, with PC15, in the experiment with PC26, with PC49, in the experiment with SC27B and in the experiment with TAB109 was “inactive” in each case. Besides, the Potency entry in the experiment with TAB113 and in the experiment on TAB165 was “inactive” in each case. Moreover, the max response with HaCat [1] was -12.3%.

For the molecule `CN=C(N)NC(=O)Nc1c(C)cccc1C`, the molecule was classed as inactive with HACAT [2].

Turning to `O=C(Nc1ccc(Cl)cc1)Nc1ccc(Cl)c(Cl)c1`, the Potency with HB3 was 11.2 µM (active); with ICS, 0.631 µM (active); in the experiment with JCK, 10 µM (active); in the experiment on N140, 2 µM (active); in the experiment with P93_24, 3.55 µM (active); in the experiment with P94_40 it was 2.82 µM (active). Further, the Potency in the experiment on PAD is 2.24 µM (active); in the experiment on PC15, 2.51 µM (active); with PC26 it was 1.51 µM (active); with PC49, 2.24 µM (active); with SC27B, 2.24 µM (active); in the experiment on TAB109 it was 3.55 µM (active). The figures for the Potency in the experiment on TAB113, in the experiment with TAB165 and in the experiment with HEK293 were 2.24 µM (active), 1.78 µM (active) and 7.5 µM (active), respectively.

In the case of `CN1CCC(Nc2ncc3ncnc(Nc4ccc(F)c(Cl)c4)c3n2)CC1`, the Potency in the experiment on ICS is 6.31 µM (active); with JCK it was 7.94 µM (active); with N140 it was 10 µM (active); in the experiment on P93_24, 7.08 µM (active); with P94_40 it was 8.91 µM (active); with TAB109, 11.2 µM (active). Also, the Potency is 11.2 µM (active) in the experiment with TAB165 and 0.237 µM (active) with HaCat [1]. In addition, the max response in the experiment with KB-3-1 is -0.0832%.

For the molecule `C/C(=C(/OCCOc1ccc(Cl)cc1)c1ccc(Cl)cc1Cl)n1ccnc1`, the max response in the experiment with NIH3T3 was -25.5%.

On to `CC(NCCC(c1ccccc1)c1ccccc1)c1ccccc1` (centres undefined), for which the Potency is 10 µM (active) in the experiment on HB3; 2.24 µM (active) in the experiment with ICS; 11.2 µM (active) in the experiment on N140; 12.6 µM (active) in the experiment on P93_24; 11.2 µM (active) in the experiment on P94_40; 12.6 µM (active) in the experiment on PAD. Further, the Potency in the experiment on PC15 was 11.2 µM (active); in the experiment on PC26 it was 8.49 µM (active); in the experiment on PC49, 5.01 µM (active); in the experiment on SC27B it was 11.2 µM (active); in the experiment with TAB109, 12.6 µM (active); with TAB165, 11.2 µM (active). In addition, in the experiment on KB-3-1, the max response is -10.5%.

On to `CCCCC/C=C\C/C=C\CCCCCCCC(=O)NC(C)c1ccccc1` (centres undefined), for which the max response in the experiment with HaCat [1] was -11.3%; in the experiment with KB-3-1, -8.18%; with NIH3T3, -26.3%.

Take `CCCc1c2oc(C(=O)O)cc(=O)c2cc2c(=O)cc(C(=O)O)n(CC)c12`: the call in the experiment with HACAT [2] was inactive.

As to `Nc1ncnc2nc[nH]c12`, the Potency entry in the experiment on HB3, in the experiment on ICS, in the experiment with JCK, with N140, in the experiment with P93_24 and in the experiment on P94_40 was “inactive” in each case. Further, the Potency entry in the experiment with PAD, with PC15, with PC26, in the experiment with PC49, with SC27B and in the experiment with TAB109 was “inactive” each time. Moreover, the Potency result with TAB113 and in the experiment on TAB165 was “inactive” in each case. Moreover, the molecule was called inactive in the experiment on HACAT [2].

Regarding `C[C@H]1C[C@H]2[C@@H]3CCC4=CC(=O)C=C[C@]4(C)[C@H]3C(=O)C[C@]2(C)[C@@]1(O)C(=O)CO`, the max response with HaCat [1] is -5.83%. In addition, the result in the experiment with NIH3T3 was inactive.

Consider `O=[N+]([O-])c1ccc(O)c2ncccc12`, for which the Potency with ICS was 12.6 µM (active); with TAB165, 14.1 µM (active); in the experiment with HEK293, 8.41 µM (active); in the experiment on NIH3T3, 15 µM (active). Moreover, the Potency result with PAD, with PC15, in the experiment on PC26 and with PC49 was “inactive” each time.

On to `O=C(OCC(O)CO)c1ccccc1Nc1ccnc2c(C(F)(F)F)cccc12` (centres undefined), for which the values for the max response in the experiment with HaCat [1] and in the experiment with NIH3T3 were -6.27% and -7.27%, respectively.

As for `CC(CC1c2ccccc2CCc2ccccc21)CN(C)C` (centres undefined), in the experiment on HaCat [1], the max response is 1.42%.

In the case of `Cc1cccc(N(C)C(=S)Oc2ccc3c(c2)CCC3)c1`, the max response is -7.13% in the experiment with HaCat [1], -1.52% in the experiment with KB-3-1 and -6.52% with NIH3T3.

For the molecule `COc1ccc(-n2nc(CCC(=O)N(C)O)cc2-c2ccc(Cl)cc2)cc1`, the molecule was classed as inactive in the experiment on HaCat [1] and with HACAT [2].

`Nc1nc2ccccc2n1Cc1ccc(F)cc1`: the result in the experiment on HaCat [1], in the experiment with NIH3T3 and in the experiment with HACAT [2] was inactive.

Regarding `CN1CCC(N(Cc2cccs2)c2ccccc2)CC1`, the results for the max response with HaCat [1], in the experiment with KB-3-1 and with NIH3T3 were -4.44%, -11.3% and -5.48%, respectively.

With `C[N+](C)(C)CCO`, the max response with KB-3-1 is -9.9% and -0.543%.

Take `O=C1OC2(c3ccccc31)c1cc(I)c(O)c(I)c1Oc1c2cc(I)c(O)c1I`: the molecule was called inactive in the experiment on HaCat [1] and in the experiment on HACAT [2]. Also, in the experiment with NIH3T3, the max response is -20.5%.

For the molecule `NCC(=O)O`, the max response in the experiment with HaCat [1] was -52.5%; in the experiment with KB-3-1, -10.5%; with NIH3T3, -6.02%.

Turning to `COC(=O)c1cc(Cl)ccc1NS(=O)(=O)C(F)(F)F`, the figures for the max response in the experiment with HaCat [1] and in the experiment with NIH3T3 were -18% and -7.02%, respectively.
